Some test systems named below: RPMI-8226 leukemia; OVCAR-8 ovarian; OVCAR-5 ovarian; OVCAR-4 ovarian; SK-OV-3 ovarian; IGROV1 ovarian; OVCAR-3 ovarian; HS 578T breast; NCI/ADR-RES ovarian; T-47D breast.
What all share (assay): NCI-60 one-dose screen, 48 h (100 = growth as untreated, 0 = no growth, -100 = all killed)
Conditions in all cases: 10 µM unless noted

About 83,000 compounds went through this panel and 20% of them were active in at least one assay; those are over-represented in the sample as a whole.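 Cell lines were cultured in 96-well plates, exposed to a single compound concentration, and assessed for percent growth 48 hours later.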 Unmarked numbers belong to inactive results. Active and inactive are the calls of the source. The calls were made as follows: active = growth percent below 10; inactive = the rest.

As for `C=C1C(=O)O[C@H]2[C@H]1CC/C(COC(=O)c1cc3ccccc3o1)=C\CC[C@@]1(C)O[C@@H]21`, the growth was -23.7% (active) with RPMI-8226 leukemia; -12.6% (active) in the assay on OVCAR-8 ovarian; -18.8% (active) in the assay on OVCAR-5 ovarian; -10.5% (active) in the assay with OVCAR-4 ovarian; 97.2% in the assay with SK-OV-3 ovarian; -40.1% (active) with IGROV1 ovarian. In addition, the growth in the assay with OVCAR-3 ovarian is -87.4% (active); with HS 578T breast it was -4.65% (active); in the assay with NCI/ADR-RES ovarian, 14.2%; in the assay with T-47D breast, -48% (active).
Consider `Cn1c2ccccc2c2c(OC(=O)c3ccccc3)c3c(nc21)-c1ccccc1C3`, for which the growth in the assay on RPMI-8226 leukemia is 96.2%; with OVCAR-8 ovarian it was 92.7%; in the assay on OVCAR-5 ovarian, 112%; in the assay on OVCAR-4 ovarian, 95.7%; in the assay with SK-OV-3 ovarian, 92%; in the assay on IGROV1 ovarian, 82.5%. Also, the growth is 99.1% in the assay with OVCAR-3 ovarian, 107% with HS 578T breast, 99% in the assay with NCI/ADR-RES ovarian and 63.7% in the assay on T-47D breast.
As to `CC(=O)OCC1OC(OC2C(COC(C)=O)OC(OCCC[S-])C(OC(C)=O)C2OC(C)=O)C(OC(C)=O)C(OC(C)=O)C1OC(C)=O.[Au+].c1ccc(CN2[CH-]N(Cc3ccccc3)C(c3ccccc3)=C2c2ccccc2)cc1` (stereo not given), the growth in the assay with RPMI-8226 leukemia was -6.87% (active); in the assay on OVCAR-8 ovarian, 22%; in the assay on OVCAR-5 ovarian it was 62.4%; in the assay on OVCAR-4 ovarian, 17.5%; in the assay with SK-OV-3 ovarian, 13%; with IGROV1 ovarian, 35.3%. Moreover, the growth in the assay on OVCAR-3 ovarian is -2.96% (active); with HS 578T breast it was 47.5%; in the assay with NCI/ADR-RES ovarian, 96.6%; in the assay with T-47D breast, 18.8%.
`S=C(Nc1ccccc1)c1ccccn1`: the growth in the assay on RPMI-8226 leukemia was 56.5%; in the assay on OVCAR-8 ovarian it was 91.2%; with OVCAR-5 ovarian, 88.9%; with OVCAR-4 ovarian it was 100%; in the assay with SK-OV-3 ovarian, 90.9%; in the assay with IGROV1 ovarian, 1.38% (active). Also, the growth in the assay with OVCAR-3 ovarian is 67.7%; in the assay on HS 578T breast, 101%; in the assay with NCI/ADR-RES ovarian it was 93.1%; in the assay on T-47D breast, 96.6%.
`O=C(Nc1nc(-c2ccccc2)cs1)c1cc(-c2ccc(Br)cc2)nc2ccccc12`: the growth was 39.9% in the assay with RPMI-8226 leukemia; 57.1% in the assay on OVCAR-8 ovarian; 81.7% in the assay on OVCAR-5 ovarian; 57.6% in the assay on OVCAR-4 ovarian; 51.6% in the assay on SK-OV-3 ovarian; 59.4% in the assay on IGROV1 ovarian. The growth is 63.4% with OVCAR-3 ovarian, 62.1% in the assay on HS 578T breast, 58.5% with NCI/ADR-RES ovarian and 21.7% in the assay with T-47D breast.
With `C=C1C(=O)O[C@H]2[C@H]1CCC(/C=N/c1ncc(Br)cc1N)=C\CC[C@@]1(C)O[C@@H]21`, the growth is -24.1% (active) in the assay with RPMI-8226 leukemia; 4.39% (active) with OVCAR-8 ovarian; 49.4% in the assay with OVCAR-5 ovarian; 37% in the assay with OVCAR-4 ovarian; 69.3% in the assay on SK-OV-3 ovarian; -1.81% (active) in the assay with IGROV1 ovarian. Further, the growth is -58.3% (active) in the assay on OVCAR-3 ovarian, 32.4% with HS 578T breast, 58% in the assay on NCI/ADR-RES ovarian and 5.65% (active) in the assay with T-47D breast.
With `COC(=O)/C=C1\SC(=Nc2cccc(Cl)c2)N(CCc2c[nH]c3ccccc23)C1=O`, the growth in the assay on RPMI-8226 leukemia was -25% (active); in the assay on OVCAR-8 ovarian it was 51.4%; with OVCAR-5 ovarian it was 73.6%; with OVCAR-4 ovarian, 62%; in the assay on SK-OV-3 ovarian, 83.8%; with IGROV1 ovarian it was 53.7%. Also, the growth in the assay with OVCAR-3 ovarian was 33.3%; in the assay on HS 578T breast it was 67.4%; in the assay with NCI/ADR-RES ovarian it was 52.4%; in the assay with T-47D breast, 11.9%.
On to `C#C[C@@]1(O)[C@@H](CO)O[C@@H](n2cc(Br)c3c(N)ncnc32)[C@@H]1O`, for which the growth in the assay with RPMI-8226 leukemia was 0.406% (active); in the assay on OVCAR-8 ovarian it was -0.359% (active); in the assay with OVCAR-5 ovarian, 18.8%; with OVCAR-4 ovarian, 5.79% (active); in the assay on SK-OV-3 ovarian, -8.02% (active); in the assay with IGROV1 ovarian, -22.5% (active). In addition, the growth in the assay with OVCAR-3 ovarian was -25.5% (active); with HS 578T breast, -5.73% (active); in the assay on NCI/ADR-RES ovarian, 1.19% (active); in the assay with T-47D breast, -20.1% (active).
As to `C(=C\c1cn(-c2ccccc2)nc1-c1ccccc1)/c1nnc(-c2c[nH]c3ccccc23)o1`, the growth in the assay on RPMI-8226 leukemia is 40.8%; with OVCAR-8 ovarian, 35.2%; with OVCAR-5 ovarian it was 93.3%; in the assay on OVCAR-4 ovarian, 47.9%; with SK-OV-3 ovarian, 91.8%; in the assay with IGROV1 ovarian, 59.2%. Further, the growth in the assay with OVCAR-3 ovarian was 20.9%; in the assay with HS 578T breast, 44.7%; with NCI/ADR-RES ovarian, 51.8%; in the assay with T-47D breast, 55.5%.
For `COc1ccc2[nH]c3nc4cnccc4cc3c2c1`, the growth was 101% with RPMI-8226 leukemia; 97% with OVCAR-8 ovarian; 128% with OVCAR-5 ovarian; 101% in the assay with OVCAR-4 ovarian; 95.3% with SK-OV-3 ovarian; 89.3% with IGROV1 ovarian. Also, the growth with OVCAR-3 ovarian was 104%; with HS 578T breast it was 110%; in the assay on NCI/ADR-RES ovarian, 104%; in the assay with T-47D breast it was 94.6%.
With `CC(C)NS(=O)(=O)c1cccc(-c2ccc3c(=O)n(CCCN)c4c(c3c2)C(=O)c2ccccc2-4)c1`, the growth is 102% with RPMI-8226 leukemia; 97.6% with OVCAR-8 ovarian; 109% in the assay with OVCAR-5 ovarian; 85.2% in the assay with OVCAR-4 ovarian; 107% in the assay on SK-OV-3 ovarian; 102% with IGROV1 ovarian. The growth in the assay with OVCAR-3 ovarian is 99%; with HS 578T breast it was 105%; with NCI/ADR-RES ovarian, 98.6%; in the assay with T-47D breast it was 103%.
Turning to `CC(=O)OC[C@]12CC[C@@H](c3cn(Cc4ccc(Cn5cc([C@@H]6CC[C@]7(COC(C)=O)CC[C@]8(C)[C@H](CC[C@@H]9[C@@]%10(C)CC[C@H](OC(C)=O)C(C)(C)[C@@H]%10CC[C@]98C)[C@@H]67)nn5)cc4)nn3)[C@@H]1[C@H]1CC[C@@H]3[C@@]4(C)CC[C@H](OC(C)=O)C(C)(C)[C@@H]4CC[C@@]3(C)[C@]1(C)CC2`, the growth in the assay with RPMI-8226 leukemia was 108%; with OVCAR-8 ovarian, 92%; with OVCAR-5 ovarian, 102%; with OVCAR-4 ovarian it was 109%; in the assay on SK-OV-3 ovarian, 100%; in the assay on IGROV1 ovarian it was 105%. Also, the growth is 97.4% in the assay with OVCAR-3 ovarian, 97.2% in the assay on HS 578T breast, 102% with NCI/ADR-RES ovarian and 87.1% in the assay with T-47D breast.
As to `COc1ccccc1N1CCN(CCCOc2ccc(C(=O)/C=C3/C(=O)Nc4ccccc43)cc2)CC1`, the growth with RPMI-8226 leukemia was 34.9%; in the assay on OVCAR-8 ovarian, 65.9%; in the assay on OVCAR-5 ovarian, 32.4%; with OVCAR-4 ovarian it was 45.2%; in the assay on SK-OV-3 ovarian, 79.7%; in the assay with IGROV1 ovarian it was 67.7%. The growth is 66.1% with OVCAR-3 ovarian, 26.7% in the assay with HS 578T breast, 73% in the assay with NCI/ADR-RES ovarian and 33.3% in the assay on T-47D breast.

For the origin of these results see PubChem BioAssay (NCI).
